Test [1] concerns the target sheep Cyclooxygenase-2 (Cox2), PTGS2 (gene 443460) (UniProt P79208). Kind of test: NVS_ENZ_oCOX2: NovaScreen (NVS) Enzymatic Assay for sheep Cyclooxygenase-2 (Cox2) (AID 2283231). The essentials:
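Enzyme from ovine placenta, cell-free; colorimetric absorbance read 0.66 hour after dosing, loss of signal vs DMSO. Screened in duplicate at 25 uM, then concentration-response up to 50 uM.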

In test [2] the target is rat Catechol-O-Methyl Transferase (COMT), Comt (gene 24267) (UniProt P22734). Kind of test: NVS_ENZ_rCOMT: NovaScreen (NVS) Enzymatic Assay for rat Catechol-O-Methyl Transferase (COMT) (AID 2283235). In a few lines:
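Cell-free enzyme activity with protein extracted from rat dorsal striatum, measured by HPLC with absorbance detection. Compounds screened at 25 uM in duplicate; actives then run in concentration-response up to 50 uM, loss of signal versus DMSO.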

Test [3] deals with sheep Cyclooxygenase-1 (Cox1), PTGS1 (gene 443551) (UniProt P05979). Kind of test: NVS_ENZ_oCOX1: NovaScreen (NVS) Enzymatic Assay for sheep Cyclooxygenase-1 (Cox1) (AID 2283239).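 Further: actives reduce cyclooxygenase activity so potencies are for inhibitors.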 In a few lines:
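Ovine seminal vesicle extract; absorbance (colorimetric) enzyme read-out at 0.66 h post-dose. Primary: single conc 25 uM, duplicate. Follow-up: concentration series on actives. Activity = signal loss vs DMSO baseline.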

The subject of test [4] is guinea pig Leukotriene B4 Receptor (LTB4), gene 100379538. The experiment in a line: NVS_GPCR_gLTB4: NovaScreen (NVS) G Protein-Coupled Receptor Assay for guinea pig Leukotriene B4 Receptor (LTB4) (AID 2283247). In a few lines:
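Radioligand displacement on guinea pig spleen membranes, filter-based scintillation counting 2 h after dosing. Primary duplicate single point at 25 uM; hits over threshold (e.g. 30% inhibition) run in concentration-response up to 50 uM, DMSO baseline.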

Test [5] concerns the target human Adenosine A1 Receptor (AdoRA1), ADORA1 (gene 134) (UniProt P30542). Kind of test: NVS_GPCR_hAdoRA1: NovaScreen (NVS) G Protein-Coupled Receptor Assay for human Adenosine A1 Receptor (AdoRA1) (AID 2283254). In a few lines: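 Radioligand binding was run on human cortical membranes, cell-free, with filter-based scintillation counting 1 h after dosing. The primary screen was duplicate at 25 uM, followed by concentration series. Signal loss versus DMSO was fitted positive-direction.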

Test [6] addresses human Vascular Endothelial Growth Factor Receptor 2 (VEGFR2), KDR (gene 3791) (UniProt P35968). Kind of test: NVS_ENZ_hVEGFR2: NovaScreen (NVS) Enzymatic Assay for human Vascular Endothelial Growth Factor Receptor 2 (VEGFR2) (AID 2283230). In a few lines:
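Cell-free recombinant VEGFR2 kinase, fluorescent substrate with electrophoretic mobility-shift separation; read 1 h after dosing. Screened at 25 uM in duplicate, hits to concentration-response up to 50 uM; loss-of-signal versus DMSO.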

In test [7] the test system is bovine Angiotensin II Receptor Type 2 (AT2), gene 407157. The experiment in a line: NVS_GPCR_bAT2: NovaScreen (NVS) G Protein-Coupled Receptor Assay for bovine Angiotensin II Receptor Type 2 (AT2) (AID 2283240). In a few lines: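 Radioligand displacement on bovine cerebellar membranes, 1 hour incubation, filter-based scintillation counting; loss of signal vs DMSO. Duplicate single-point screen at 25 uM, then concentration-response to 50 uM maximum.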

A short description of test [8]: NVS_GPCR_bNPY_NonSelective: NovaScreen (NVS) G Protein-Coupled Receptor Assay for bovine Neuropeptide Y (NPY) Receptor, Non-selective Binding (AID 2283245). The essentials: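 Bovine hippocampal membranes incubated 1 hour with radioligand and test chemical. Bound ligand measured by filter-based scintillation counting. Single-concentration screen at 25 uM in duplicate, then concentration-response up to 50 uM.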

The target of test [9] is human Serotonin, 5-Hydroxytryptamine Receptor 2A (5HT2A), HTR2A (gene 3356) (UniProt P28223). Kind of test: NVS_GPCR_h5HT2A: NovaScreen (NVS) G Protein-Coupled Receptor Assay for human Serotonin, 5-Hydroxytryptamine Receptor 2A (5HT2A) (AID 2283249). The essentials: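 Human cortex membranes, cell-free radioligand binding; filter-based scintillation read 1.5 h after dosing. Duplicate screen at 25 uM first; displacement of specific binding (loss of signal) versus DMSO.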

Test [10] concerns guinea pig Muscarinic, Peripheral (Mperiperal) Receptor, Non-selective Binding, gene 100379235. Kind of test: NVS_GPCR_gMPeripheral_NonSelective: NovaScreen (NVS) G Protein-Coupled Receptor Assay for guinea pig Muscarinic, Peripheral (Mperiperal) Receptor, Non-selective Binding (AID 2283250). In a few lines:
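Guinea pig bladder membranes, radioligand binding read 1 h after dosing by filter scintillation counting; loss of signal vs DMSO. Primary duplicate screen at 25 uM, then concentration-response up to 50 uM.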

Test [11] concerns the target human Serotonin, 5-Hydroxytryptamine Receptor 5A (5HT5A), HTR5A (gene 3361) (UniProt P47898). Kind of test: NVS_GPCR_h5HT5A: NovaScreen (NVS) G Protein-Coupled Receptor Assay for human Serotonin, 5-Hydroxytryptamine Receptor 5A (5HT5A) (AID 2283251). The essentials: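 Cell-free radioligand displacement binding on HEK293-derived membrane protein, 1 h incubation, filter-based scintillation counting. Primary screen in duplicate at 25 uM, actives followed in concentration series; loss of signal fitted versus DMSO.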

The target in test [12] is guinea pig Opioid, Kappa 1 Receptor (OpiateK), OPRK1 (gene 100135587) (UniProt P41144). The experiment in a line: NVS_GPCR_gOpiateK: NovaScreen (NVS) G Protein-Coupled Receptor Assay for guinea pig Opioid, Kappa 1 Receptor (OpiateK) (AID 2283252).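 Further: radioligand displacement from kappa opioid receptor in guinea pig cerebellar membranes; active means reduced radioligand binding relative to DMSO.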 The essentials:
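Guinea pig cerebellar membranes were incubated with a radioligand for 2 h after compound addition; bound radioactivity was read by filter-based scintillation counting. Loss of specific binding relative to DMSO baseline defined activity; primary screen at 25 uM in duplicate.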

The target in test [13] is human Serotonin, 5-Hydroxytryptamine Receptor 7 (5HT7), HTR7 (gene 3363) (UniProt P34969). Kind of test: NVS_GPCR_h5HT7: NovaScreen (NVS) G Protein-Coupled Receptor Assay for human Serotonin, 5-Hydroxytryptamine Receptor 7 (5HT7) (AID 2283255).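 Further: hits reduce specific radioligand binding relative to DMSO.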 In a few lines:
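Radioligand displacement on membranes from CHO cells expressing human 5HT7, 1 h incubation, filter-based scintillation counting. Primary screen used a single 25 uM concentration in duplicate; actives were followed up in concentration series.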

In test [14] the target is guinea pig Leukotriene D4 Receptor (LTD4), CYSLTR1 (gene 100135514) (UniProt Q2NNR5). Kind of test: NVS_GPCR_gLTD4: NovaScreen (NVS) G Protein-Coupled Receptor Assay for guinea pig Leukotriene D4 Receptor (LTD4) (AID 2283248). The essentials: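 Radioligand displacement on guinea pig lung membranes, 1 h incubation, filtration and scintillation counting; DMSO as negative control. Duplicate 25 uM primary screen, then singleton concentration-response up to 50 uM.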
Chain of guinea pig Leukotriene D4 Receptor (LTD4), CYSLTR1 (gene 100135514) (Q2NNR5 whole entry, looked up): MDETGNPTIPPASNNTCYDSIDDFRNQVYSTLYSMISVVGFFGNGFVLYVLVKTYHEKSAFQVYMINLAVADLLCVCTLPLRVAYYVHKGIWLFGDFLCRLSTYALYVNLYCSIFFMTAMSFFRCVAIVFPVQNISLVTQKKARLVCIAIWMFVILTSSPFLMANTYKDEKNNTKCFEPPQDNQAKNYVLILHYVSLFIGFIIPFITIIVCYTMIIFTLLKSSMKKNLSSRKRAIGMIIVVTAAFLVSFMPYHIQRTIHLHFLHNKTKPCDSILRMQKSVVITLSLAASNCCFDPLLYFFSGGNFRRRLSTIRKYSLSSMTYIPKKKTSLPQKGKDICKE

For test [15], the target named is human Serotonin, 5-Hydroxytryptamine Receptor 6 (5HT6), HTR6 (gene 3362) (UniProt P50406). Kind of test: NVS_GPCR_h5HT6: NovaScreen (NVS) G Protein-Coupled Receptor Assay for human Serotonin, 5-Hydroxytryptamine Receptor 6 (5HT6) (AID 2283253). In a few lines:
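Radioligand binding to 5HT6 in HEK293-derived membranes, cell-free, 1 h after dosing; bound ligand measured by filter-based scintillation counting. Primary screen in duplicate at 25 uM; actives retested in concentration series.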

Test [16] concerns the target human Adenosine A2a Receptor (AdoRA2a), ADORA2A (gene 135) (UniProt P29274). Kind of test: NVS_GPCR_hAdoRA2a: NovaScreen (NVS) G Protein-Coupled Receptor Assay for human Adenosine A2a Receptor (AdoRA2a) (AID 2283256). The essentials:
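Radioligand displacement on HEK293-derived membrane protein, cell-free; filter-based scintillation counting 1.5 hours after dosing, loss of signal vs DMSO. Single-point duplicate screen at 25 uM, actives retested in concentration series.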

The subject of test [17] is bovine Histamine 1 Receptor (H1), gene 281231. The experiment in a line: NVS_GPCR_bH1: NovaScreen (NVS) G Protein-Coupled Receptor Assay for bovine Histamine 1 Receptor (H1) (AID 2283246). In a few lines:
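Radioligand displacement on bovine cerebellar membranes, 1 h after dosing, filter-based scintillation read-out; loss of signal vs DMSO. Duplicate single-concentration screen at 25 uM, then concentration-response up to 50 uM for hits.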

SMILES strings stand for the structures. Inconclusive results are not listed. Active and inactive are the calls of the source. How the source made its calls: active means hit-call score of the fitted dose curve at least 0.9, where 1 is the maximum; inconclusive means response in the unintended direction; inactive means score below 0.9.

For 16 molecules, AC50 and outcome results are on record in PubChem BioAssay (EPA / NIEHS).

Chain of human Adenosine A2a Receptor (AdoRA2a), ADORA2A (gene 135) (P29274 whole entry, looked up): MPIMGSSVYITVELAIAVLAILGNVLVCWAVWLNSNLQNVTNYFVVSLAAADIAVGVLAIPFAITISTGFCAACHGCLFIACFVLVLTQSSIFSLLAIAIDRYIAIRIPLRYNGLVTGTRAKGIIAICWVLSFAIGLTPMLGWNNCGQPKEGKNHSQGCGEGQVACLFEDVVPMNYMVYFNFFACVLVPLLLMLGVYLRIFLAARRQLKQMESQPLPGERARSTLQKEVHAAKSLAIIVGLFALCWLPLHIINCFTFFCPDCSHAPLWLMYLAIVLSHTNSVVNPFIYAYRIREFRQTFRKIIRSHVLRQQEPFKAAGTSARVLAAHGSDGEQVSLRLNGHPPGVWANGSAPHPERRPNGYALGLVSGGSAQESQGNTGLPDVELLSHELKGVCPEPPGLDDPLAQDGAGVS
Chain of guinea pig Opioid, Kappa 1 Receptor (OpiateK), OPRK1 (gene 100135587) (P41144 whole entry, looked up): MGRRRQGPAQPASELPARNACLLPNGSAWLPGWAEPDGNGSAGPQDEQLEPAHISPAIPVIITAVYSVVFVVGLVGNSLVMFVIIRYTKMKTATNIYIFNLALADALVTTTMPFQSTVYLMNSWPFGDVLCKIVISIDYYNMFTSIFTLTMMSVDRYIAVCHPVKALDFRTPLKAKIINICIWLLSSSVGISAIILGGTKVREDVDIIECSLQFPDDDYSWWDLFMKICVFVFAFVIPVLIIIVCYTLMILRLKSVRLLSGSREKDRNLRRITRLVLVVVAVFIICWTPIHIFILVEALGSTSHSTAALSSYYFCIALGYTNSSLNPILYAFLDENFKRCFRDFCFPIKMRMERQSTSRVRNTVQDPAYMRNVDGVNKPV
Chain of human Vascular Endothelial Growth Factor Receptor 2 (VEGFR2), KDR (gene 3791) (P35968 whole entry, looked up): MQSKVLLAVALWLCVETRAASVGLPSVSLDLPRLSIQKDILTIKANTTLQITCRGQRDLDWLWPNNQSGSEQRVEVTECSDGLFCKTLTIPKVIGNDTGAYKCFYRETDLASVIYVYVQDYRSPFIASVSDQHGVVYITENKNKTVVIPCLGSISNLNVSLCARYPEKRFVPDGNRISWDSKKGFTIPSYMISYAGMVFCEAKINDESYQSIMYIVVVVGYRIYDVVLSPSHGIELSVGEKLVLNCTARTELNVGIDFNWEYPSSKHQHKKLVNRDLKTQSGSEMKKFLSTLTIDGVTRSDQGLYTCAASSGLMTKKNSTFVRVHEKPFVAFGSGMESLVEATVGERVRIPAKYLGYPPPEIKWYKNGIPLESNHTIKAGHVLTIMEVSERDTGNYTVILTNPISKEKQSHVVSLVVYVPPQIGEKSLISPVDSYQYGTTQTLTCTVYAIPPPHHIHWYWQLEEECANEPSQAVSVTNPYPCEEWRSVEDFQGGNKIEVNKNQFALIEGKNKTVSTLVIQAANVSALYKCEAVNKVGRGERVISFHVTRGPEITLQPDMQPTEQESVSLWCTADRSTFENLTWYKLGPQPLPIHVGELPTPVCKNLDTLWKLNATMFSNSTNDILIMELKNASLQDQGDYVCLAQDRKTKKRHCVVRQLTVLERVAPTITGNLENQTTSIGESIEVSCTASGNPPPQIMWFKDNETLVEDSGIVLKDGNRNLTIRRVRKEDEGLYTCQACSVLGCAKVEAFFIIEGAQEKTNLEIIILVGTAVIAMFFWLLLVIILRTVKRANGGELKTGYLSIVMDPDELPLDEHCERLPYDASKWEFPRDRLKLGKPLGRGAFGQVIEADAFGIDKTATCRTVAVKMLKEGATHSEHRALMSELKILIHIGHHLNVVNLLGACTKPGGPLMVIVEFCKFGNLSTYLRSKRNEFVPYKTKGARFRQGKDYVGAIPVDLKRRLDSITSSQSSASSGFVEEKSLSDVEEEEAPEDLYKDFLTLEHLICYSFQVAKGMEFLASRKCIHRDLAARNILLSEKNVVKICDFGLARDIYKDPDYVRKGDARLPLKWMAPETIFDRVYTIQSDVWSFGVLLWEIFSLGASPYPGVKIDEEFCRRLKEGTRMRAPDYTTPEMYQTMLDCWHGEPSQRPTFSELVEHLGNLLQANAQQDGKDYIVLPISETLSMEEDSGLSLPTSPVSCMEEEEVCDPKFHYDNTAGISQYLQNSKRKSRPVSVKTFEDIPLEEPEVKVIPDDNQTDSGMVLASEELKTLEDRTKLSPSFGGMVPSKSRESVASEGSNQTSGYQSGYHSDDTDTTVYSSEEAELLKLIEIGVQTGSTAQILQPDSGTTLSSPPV
Chain of sheep Cyclooxygenase-1 (Cox1), PTGS1 (gene 443551) (P05979 whole entry, looked up): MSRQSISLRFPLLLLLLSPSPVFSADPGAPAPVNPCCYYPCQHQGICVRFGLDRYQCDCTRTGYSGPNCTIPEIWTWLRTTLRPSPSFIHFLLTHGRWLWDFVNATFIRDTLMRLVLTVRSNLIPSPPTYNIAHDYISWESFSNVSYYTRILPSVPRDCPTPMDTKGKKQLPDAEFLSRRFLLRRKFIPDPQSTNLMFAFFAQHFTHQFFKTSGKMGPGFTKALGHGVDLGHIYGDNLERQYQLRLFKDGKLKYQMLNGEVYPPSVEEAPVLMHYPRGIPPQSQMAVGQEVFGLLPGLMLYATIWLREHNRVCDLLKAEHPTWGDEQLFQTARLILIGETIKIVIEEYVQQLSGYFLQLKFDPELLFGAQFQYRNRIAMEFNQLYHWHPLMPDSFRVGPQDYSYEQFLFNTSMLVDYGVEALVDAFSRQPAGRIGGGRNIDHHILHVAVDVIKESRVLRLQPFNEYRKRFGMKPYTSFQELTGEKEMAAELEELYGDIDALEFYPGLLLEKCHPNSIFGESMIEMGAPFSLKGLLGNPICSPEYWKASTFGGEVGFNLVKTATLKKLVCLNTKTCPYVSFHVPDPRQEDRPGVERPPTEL
Chain of human Serotonin, 5-Hydroxytryptamine Receptor 7 (5HT7), HTR7 (gene 3363) (P34969 whole entry, looked up): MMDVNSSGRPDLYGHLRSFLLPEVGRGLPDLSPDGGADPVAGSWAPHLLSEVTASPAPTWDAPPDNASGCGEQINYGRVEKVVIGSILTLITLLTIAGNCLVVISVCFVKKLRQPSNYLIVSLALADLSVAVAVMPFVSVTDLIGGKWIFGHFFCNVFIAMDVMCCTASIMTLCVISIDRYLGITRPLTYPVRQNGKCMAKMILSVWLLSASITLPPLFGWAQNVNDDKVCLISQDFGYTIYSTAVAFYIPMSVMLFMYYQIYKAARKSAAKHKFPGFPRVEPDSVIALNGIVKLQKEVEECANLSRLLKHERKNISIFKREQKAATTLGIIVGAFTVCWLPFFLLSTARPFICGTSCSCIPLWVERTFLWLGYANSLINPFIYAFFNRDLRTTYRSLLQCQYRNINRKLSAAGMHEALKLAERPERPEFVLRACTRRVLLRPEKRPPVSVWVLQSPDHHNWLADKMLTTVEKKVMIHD
Chain of human Serotonin, 5-Hydroxytryptamine Receptor 6 (5HT6), HTR6 (gene 3362) (P50406 whole entry, looked up): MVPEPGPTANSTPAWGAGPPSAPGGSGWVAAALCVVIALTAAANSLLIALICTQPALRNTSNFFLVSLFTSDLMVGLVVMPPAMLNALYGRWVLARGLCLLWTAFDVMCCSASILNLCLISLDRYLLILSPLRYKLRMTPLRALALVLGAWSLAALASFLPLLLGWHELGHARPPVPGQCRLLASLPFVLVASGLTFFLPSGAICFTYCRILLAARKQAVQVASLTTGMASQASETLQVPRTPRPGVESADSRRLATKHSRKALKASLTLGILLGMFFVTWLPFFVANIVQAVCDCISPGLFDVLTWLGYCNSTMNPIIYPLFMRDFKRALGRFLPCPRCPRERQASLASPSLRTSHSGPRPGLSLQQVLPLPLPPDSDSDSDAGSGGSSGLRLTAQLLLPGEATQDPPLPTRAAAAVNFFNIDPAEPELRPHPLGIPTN
Chain of human Adenosine A1 Receptor (AdoRA1), ADORA1 (gene 134) (P30542 whole entry, looked up): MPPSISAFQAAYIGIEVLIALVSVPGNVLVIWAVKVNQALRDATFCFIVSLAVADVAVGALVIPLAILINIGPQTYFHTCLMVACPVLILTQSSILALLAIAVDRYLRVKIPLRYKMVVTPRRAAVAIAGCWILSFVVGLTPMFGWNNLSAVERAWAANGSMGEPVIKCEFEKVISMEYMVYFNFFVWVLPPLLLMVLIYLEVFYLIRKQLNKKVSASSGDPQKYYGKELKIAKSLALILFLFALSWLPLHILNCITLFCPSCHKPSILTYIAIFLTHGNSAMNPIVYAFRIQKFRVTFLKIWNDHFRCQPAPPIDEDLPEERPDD
Chain of human Serotonin, 5-Hydroxytryptamine Receptor 5A (5HT5A), HTR5A (gene 3361) (P47898 whole entry, looked up): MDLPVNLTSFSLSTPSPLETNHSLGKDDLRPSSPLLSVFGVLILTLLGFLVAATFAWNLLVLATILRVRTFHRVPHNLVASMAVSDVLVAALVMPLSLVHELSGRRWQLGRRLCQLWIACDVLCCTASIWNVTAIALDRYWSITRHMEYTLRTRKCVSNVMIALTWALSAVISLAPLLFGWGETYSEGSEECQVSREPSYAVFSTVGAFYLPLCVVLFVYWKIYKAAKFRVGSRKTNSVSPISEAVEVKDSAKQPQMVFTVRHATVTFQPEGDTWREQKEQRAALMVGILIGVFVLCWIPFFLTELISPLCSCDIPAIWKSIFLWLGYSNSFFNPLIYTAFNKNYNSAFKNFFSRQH
Chain of rat Catechol-O-Methyl Transferase (COMT), Comt (gene 24267) (P22734 whole entry, looked up): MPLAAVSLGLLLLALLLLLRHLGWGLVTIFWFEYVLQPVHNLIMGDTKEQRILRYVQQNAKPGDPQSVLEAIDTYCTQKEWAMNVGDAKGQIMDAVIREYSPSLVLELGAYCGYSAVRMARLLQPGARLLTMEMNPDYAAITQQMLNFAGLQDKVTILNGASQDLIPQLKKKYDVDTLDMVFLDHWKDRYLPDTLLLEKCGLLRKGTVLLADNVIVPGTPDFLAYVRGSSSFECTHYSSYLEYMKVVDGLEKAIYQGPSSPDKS

The AC50 is the midpoint of the concentration-response curve, whichever way the signal moves. Consider `CCCOC(=O)c1cc(O)c(O)c(O)c1`, for which the AC50 was 14.8 µM (active) in test [1], 0.454 µM (active) in [2], 12 µM (active) in test [3] and 14.4 µM (active) in [5]. The molecule was called inactive in test [4].

`O=C1O[C@H]([C@@H](O)CO)C(O)=C1O`: in test [2], the AC50 is 11.5 µM (active).

On to `Cc1c2ccccc2c(C)c2c1ccc1ccccc12`, for which the call in [6] was inactive. Also, in [3], the AC50 is 43.3 µM (active).

Turning to `CCCCCCCCCCCCO`, in test [6], the molecule was called inactive.

In the case of `Oc1ccc2ccccc2c1`, the AC50 in test [3] was 5.35 µM (active). Moreover, the result in test [5] was inactive.

As for `OCCO`, in [6], the outcome was inactive.

For `COc1ccc2cc(S(=O)(=O)N[C@H](CC(=O)N[C@H](Cc3ccc(CN4[C@H](C)CCC[C@@H]4C)cc3)C(=O)N(C)C(C)C)c3ccc4c(c3)OCO4)ccc2c1`, the AC50 in test [7] was 37.5 µM (active); in test [8] it was 10.7 µM (active); in test [9], 7.94 µM (active); in [10], 5.48 µM (active); in test [12] it was 0.548 µM (active). Further, the outcome in test [11] and in [13] was inactive.

Regarding `O=c1[nH]sc2ccccc12`, the AC50 in [14] was 3.31 µM (active); in [11], 14.2 µM (active); in test [12], 21.5 µM (active); in [15], 14.3 µM (active); in test [13] it was 14.7 µM (active).

For `CCN(Cc1cccc(S(=O)(=O)O)c1)c1ccc(C(=C2C=CC(=[N+](CC)Cc3cccc(S(=O)(=O)O)c3)C=C2)c2ccccc2S(=O)(=O)[O-])cc1`, the AC50 in test [13] is 10.3 µM (active).

For the molecule `Clc1cc(Cl)c2c(c1)N=C1CCCCCN1C2`, the AC50 in [10] is 6.74 µM (active); in test [12], 10.5 µM (active).

On to `CCOC(=O)O[C@H](C)OC(=O)c1ccc2c(c1)cc(C(=O)NC1CCN(C(C)C)CC1)n2Cc1cc(-c2ccc(Cl)s2)on1`, for which the AC50 was 23.6 µM (active) in test [8]; 23.6 µM (active) in test [9]; 16.6 µM (active) in test [10]; 6.7 µM (active) in [11]; 7.12 µM (active) in test [15]; 15.9 µM (active) in [5]. Moreover, the AC50 was 2.12 µM (active) in test [13] and 10.2 µM (active) in test [16].

As for `Cc1ccc2oc(CN(Cc3ccccc3)C(=O)Nc3c(F)cc(F)cc3F)c(-c3ccc(Cl)cc3)c2c1`, the molecule was called inactive in [17].

With `Cc1occc1C(=O)Nc1ccc(C(=O)N2CCC(F)(F)/C(=C\C(=O)N3CCC(N4CCCCC4)CC3)c3ccccc32)cc1`, the AC50 in [7] is 3.76 µM (active); in test [10] it was 5.65 µM (active); in test [12], 2.49 µM (active); in [5], 3.24 µM (active); in test [13], 4.89 µM (active); in test [16], 2.33 µM (active).

For the molecule `C[C@]12CC[C@@H]3c4ccc(O)cc4CC[C@H]3[C@@H]1CC[C@H]2O`, the AC50 in test [15] was 25 µM (active).

With `O=C(O)Cc1cc(I)c(Oc2ccc(O)c(I)c2)c(I)c1`, the AC50 in test [4] was 0.623 µM (active). For the same molecule, the outcome in test [11] and in [5] was inactive.

As to `CC(C)(O)c1ccc(CNC(=O)c2cccnc2Oc2ccc3nonc3c2)cc1`, the values for the concentration at half-maximal activity (AC50) in test [4] and in test [12] were 0.646 µM (active) and 14.3 µM (active), respectively. Besides, in test [16], the outcome was inactive.
